Laboratory results published in PMC11006913.
Substitutions are numbered along the chain they refer to.

Columns and labels:
Assay in all cases: PBM; 200 nM protein, PBS
Details in all cases: dsDNA, one strand shown
VENTX [1] = biological target: T1, VENTX (Homo sapiens, UniProt O95231 78-163)
T1 sequence: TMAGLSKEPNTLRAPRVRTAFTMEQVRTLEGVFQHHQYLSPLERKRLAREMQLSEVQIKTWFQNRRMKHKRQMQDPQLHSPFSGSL

ALX4 = ALX4 (Homo sapiens, UniProt Q9H161 200-286)
HOXA7 [2] = biological target: HOXA7 (Homo sapiens, UniProt P31268 116-202)
Sequence of HOXA7 (Homo sapiens, UniProt P31268 116-202) (P31268 116-202): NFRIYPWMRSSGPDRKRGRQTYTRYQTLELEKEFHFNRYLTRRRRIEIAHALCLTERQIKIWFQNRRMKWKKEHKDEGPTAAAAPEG

HOXC10 [3] = biological target: HOXC10 (Homo sapiens, UniProt Q9NYD6 254-340)
Sequence of HOXC10 (Homo sapiens, UniProt Q9NYD6 254-340) (Q9NYD6 254-340): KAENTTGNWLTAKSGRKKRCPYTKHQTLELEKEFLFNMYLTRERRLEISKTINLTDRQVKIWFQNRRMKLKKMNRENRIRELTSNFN

HOXC10 [4] = biological target: HOXC10 (Homo sapiens, UniProt Q9NYD6 254-340, K271E)
Sequence of HOXC10 (Homo sapiens, UniProt Q9NYD6 254-340, K271E) (Q9NYD6 254-340 K271E): as the sequence (Q9NYD6 254-340) above, with K18E counted along it

HOXA7 [5] = biological target: HOXA7 (Homo sapiens, UniProt P31268 116-202, W177C)
Sequence of HOXA7 (Homo sapiens, UniProt P31268 116-202, W177C) (P31268 116-202 W177C): as the sequence (P31268 116-202) above, with W62C counted along it

VENTX [6] = biological target: T2, VENTX (Homo sapiens, UniProt O95231 78-163, Y115F)
T2 sequence: T1 sequence with Y38F

HOXC9 [7] = biological target: HOXC9 (Homo sapiens, UniProt P31274 178-260, K195R)
Sequence of HOXC9 (Homo sapiens, UniProt P31274 178-260, K195R) (P31274 178-260 K195R): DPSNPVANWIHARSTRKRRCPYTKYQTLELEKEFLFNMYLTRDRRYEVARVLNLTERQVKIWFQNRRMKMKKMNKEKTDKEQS

HOXC9 [8] = biological target: HOXC9 (Homo sapiens, UniProt P31274 178-260)
Sequence of HOXC9 (Homo sapiens, UniProt P31274 178-260) (P31274 178-260): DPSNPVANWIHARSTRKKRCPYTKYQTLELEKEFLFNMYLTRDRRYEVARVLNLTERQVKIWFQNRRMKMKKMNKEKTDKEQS

HOXC9 [9] = biological target: HOXC9 (Homo sapiens, UniProt P31274 178-260, R193K)
Sequence of HOXC9 (Homo sapiens, UniProt P31274 178-260, R193K) (P31274 178-260 R193K): as the sequence (P31274 178-260) above, with R16K counted along it

HOXC9 [10] = biological target: HOXC9 (Homo sapiens, UniProt P31274 178-260, R222W)
Sequence of HOXC9 (Homo sapiens, UniProt P31274 178-260, R222W) (P31274 178-260 R222W): as the sequence (P31274 178-260) above, with R45W counted along it

HOXB6 [11] = biological target: HOXB6 (Homo sapiens, UniProt P17509 132-218, K202E)
Sequence of HOXB6 (Homo sapiens, UniProt P17509 132-218, K202E) (P17509 132-218 K202E): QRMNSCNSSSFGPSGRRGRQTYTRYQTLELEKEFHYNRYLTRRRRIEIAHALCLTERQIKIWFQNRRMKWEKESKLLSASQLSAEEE

HOXB6 [12] = biological target: HOXB6 (Homo sapiens, UniProt P17509 132-218)
Sequence of HOXB6 (Homo sapiens, UniProt P17509 132-218) (P17509 132-218): as the sequence (P17509 132-218 K202E) above, with E71K counted along it

Sequence of ALX4 (Q9H161 200-286): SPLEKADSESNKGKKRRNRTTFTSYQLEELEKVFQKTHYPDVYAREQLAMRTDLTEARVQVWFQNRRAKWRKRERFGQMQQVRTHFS

In the case of CATTTACG, the binding signal (VENTX [1]) is reported as 10.4 upbm affinity estimate (log intensity, higher = more binding, comparable within an allelic series).

For GATTGAGC, the binding signal (VENTX [1]) was 9.7 upbm affinity estimate (log intensity, higher = more binding, comparable within an allelic series).

For CTAACGCA, the binding signal (VENTX [1]) was 9.98 upbm affinity estimate (log intensity, higher = more binding, comparable within an allelic series) and the binding signal (ALX4) was 9.64 upbm affinity estimate (log intensity, higher = more binding, comparable within an allelic series).

In the case of CAGGTCCC, the binding signal (HOXA7 [2]) is reported as 8.47 upbm affinity estimate (log intensity, higher = more binding, comparable within an allelic series), the binding signal (HOXC10 [3]) is reported as 10 upbm affinity estimate (log intensity, higher = more binding, comparable within an allelic series) and the binding signal (HOXC10 [4]) is reported as 10.1 upbm affinity estimate (log intensity, higher = more binding, comparable within an allelic series). The binding signal (HOXA7 [5]) was 8.4 upbm affinity estimate (log intensity, higher = more binding, comparable within an allelic series).

CGTGATCA was tested, and the binding signal (VENTX [1]) was 9.86 upbm affinity estimate (log intensity, higher = more binding, comparable within an allelic series) and the binding signal (VENTX [6]) was 9.57 upbm affinity estimate (log intensity, higher = more binding, comparable within an allelic series).

CGACTTAA was tested, and the binding signal (VENTX [1]) was 10.1 upbm affinity estimate (log intensity, higher = more binding, comparable within an allelic series) and the binding signal (ALX4) was 10.3 upbm affinity estimate (log intensity, higher = more binding, comparable within an allelic series).

In the case of GCCCCAGC, the binding signal (HOXC9 [7]) is reported as 9.66 upbm affinity estimate (log intensity, higher = more binding, comparable within an allelic series), the binding signal (HOXC9 [8]) is reported as 9.84 upbm affinity estimate (log intensity, higher = more binding, comparable within an allelic series) and the binding signal (HOXC9 [9]) is reported as 9.62 upbm affinity estimate (log intensity, higher = more binding, comparable within an allelic series). For the same sequence, the binding signal (HOXC9 [10]) was 9.7 upbm affinity estimate (log intensity, higher = more binding, comparable within an allelic series).

In the case of GGTGATAA, the binding signal (VENTX [1]) is reported as 10.3 upbm affinity estimate (log intensity, higher = more binding, comparable within an allelic series).

With CCTCCAGG the binding signal (HOXC9 [7]) was 9.43 upbm affinity estimate (log intensity, higher = more binding, comparable within an allelic series), the binding signal (HOXC9 [8]) was 9.47 upbm affinity estimate (log intensity, higher = more binding, comparable within an allelic series) and the binding signal (HOXC9 [9]) was 9.34 upbm affinity estimate (log intensity, higher = more binding, comparable within an allelic series). The binding signal (HOXC9 [10]) was 9.67 upbm affinity estimate (log intensity, higher = more binding, comparable within an allelic series).

In the case of ACCGATCT, the binding signal (VENTX [1]) is reported as 9.79 upbm affinity estimate (log intensity, higher = more binding, comparable within an allelic series).

For ACTAAGCG, the binding signal (VENTX [1]) was 10.2 upbm affinity estimate (log intensity, higher = more binding, comparable within an allelic series).

In the case of GAGTCCGC, the binding signal (HOXA7 [2]) is reported as 8.56 upbm affinity estimate (log intensity, higher = more binding, comparable within an allelic series), the binding signal (HOXC10 [3]) is reported as 10.1 upbm affinity estimate (log intensity, higher = more binding, comparable within an allelic series) and the binding signal (HOXB6 [11]) is reported as 9.05 upbm affinity estimate (log intensity, higher = more binding, comparable within an allelic series). For the same sequence, the binding signal (HOXC10 [4]) was 10.1 upbm affinity estimate (log intensity, higher = more binding, comparable within an allelic series), the binding signal (HOXA7 [5]) was 8.39 upbm affinity estimate (log intensity, higher = more binding, comparable within an allelic series) and the binding signal (HOXB6 [12]) was 8.98 upbm affinity estimate (log intensity, higher = more binding, comparable within an allelic series).

With CCAGCCCG the binding signal (HOXC9 [7]) was 9.66 upbm affinity estimate (log intensity, higher = more binding, comparable within an allelic series), the binding signal (HOXC9 [8]) was 9.72 upbm affinity estimate (log intensity, higher = more binding, comparable within an allelic series) and the binding signal (HOXC9 [9]) was 9.7 upbm affinity estimate (log intensity, higher = more binding, comparable within an allelic series). For the same sequence, the binding signal (HOXC9 [10]) was 9.67 upbm affinity estimate (log intensity, higher = more binding, comparable within an allelic series).

ATCACCAT was tested, and the binding signal (VENTX [1]) was 10.3 upbm affinity estimate (log intensity, higher = more binding, comparable within an allelic series).

With CCGTTATA the binding signal (HOXC9 [7]) was 11.3 upbm affinity estimate (log intensity, higher = more binding, comparable within an allelic series), the binding signal (HOXC9 [8]) was 11.3 upbm affinity estimate (log intensity, higher = more binding, comparable within an allelic series) and the binding signal (HOXC9 [9]) was 11.2 upbm affinity estimate (log intensity, higher = more binding, comparable within an allelic series). The binding signal (HOXC9 [10]) was 10.3 upbm affinity estimate (log intensity, higher = more binding, comparable within an allelic series).

CGCGTTTA was tested, and the binding signal (VENTX [1]) was 10.2 upbm affinity estimate (log intensity, higher = more binding, comparable within an allelic series).

In the case of CACCATTA, the binding signal (HOXC9 [7]) is reported as 11.9 upbm affinity estimate (log intensity, higher = more binding, comparable within an allelic series), the binding signal (HOXC9 [8]) is reported as 11.9 upbm affinity estimate (log intensity, higher = more binding, comparable within an allelic series) and the binding signal (HOXC9 [9]) is reported as 11.8 upbm affinity estimate (log intensity, higher = more binding, comparable within an allelic series). The binding signal (HOXC9 [10]) was 10.6 upbm affinity estimate (log intensity, higher = more binding, comparable within an allelic series).

For AAAATGCT, the binding signal (VENTX [1]) was 9.84 upbm affinity estimate (log intensity, higher = more binding, comparable within an allelic series).

For TTATGCAA, the binding signal (VENTX [1]) was 9.95 upbm affinity estimate (log intensity, higher = more binding, comparable within an allelic series).

For CCCCAGGG, the binding signal (HOXC9 [7]) was 9.62 upbm affinity estimate (log intensity, higher = more binding, comparable within an allelic series), the binding signal (HOXC9 [8]) was 9.8 upbm affinity estimate (log intensity, higher = more binding, comparable within an allelic series) and the binding signal (HOXC9 [9]) was 9.59 upbm affinity estimate (log intensity, higher = more binding, comparable within an allelic series). For the same sequence, the binding signal (HOXC9 [10]) was 9.62 upbm affinity estimate (log intensity, higher = more binding, comparable within an allelic series).

In the case of CCGGAAGG, the binding signal (HOXC9 [7]) is reported as 9.63 upbm affinity estimate (log intensity, higher = more binding, comparable within an allelic series), the binding signal (HOXC9 [8]) is reported as 9.81 upbm affinity estimate (log intensity, higher = more binding, comparable within an allelic series) and the binding signal (HOXC9 [9]) is reported as 9.73 upbm affinity estimate (log intensity, higher = more binding, comparable within an allelic series). For the same sequence, the binding signal (HOXC9 [10]) was 9.78 upbm affinity estimate (log intensity, higher = more binding, comparable within an allelic series).

With CATCATCA the binding signal (VENTX [1]) was 10.4 upbm affinity estimate (log intensity, higher = more binding, comparable within an allelic series).
